Data reported in PubChem BioAssay (NCATS).
Records with an inconclusive call do not appear. Unmarked numbers belong to inactive results. Calls of active or inactive are those of the source. Calls come from the whole dose curve.

Assay: Confirmatory qHTS to identify inhibitors of SARS-CoV-2 cell entry (AID 1645844); note: nearly all actives have a fitted effect of over 45% in size
Details: SARS-CoV-2 pseudotyped particle cell entry, luciferase; series mostly up to 57.2 µM; activity, negative = inhibition: at the top concentration
Text: Assay Provider: Wei Zheng, Ph.D.
National Center for Advancing Translational Sciences, National Institute of Health, Rockville, MD.
SARS-CoV-2 spike protein, within the viral envelope, mediates viral attachment and infection of host cells. The SARS-CoV-2 spike protein specifically binds to the host receptor ACE2 (Angiotensin-converting enzyme 2). This interaction promotes endocytosis of the viral particle, additional events lead to viral-host cell membrane fusion and release of the viral contents, allowing viral replication.
While SARS-CoV-2 requires BSL-3 facilities for live virus work, pseudotyped partices (PP) that incorporate SARS-CoV-2 spike proteins without replication elements could facilitate studies on viral entry mechanisms in a BSL-2 setting. This PP cell entry assay could also enable screening of small molecule compound libraries in BSL-2 setting to identify inhibitors of SARS-CoV-2 cell entry.
SEQUENCE No. (e.g., 1, 2, 3, etc.); […] (e.g., Cells, Incubation, Reagent, etc.); VALUE and DESCRIPTION.
1. Cells. Seed 1500 HEK293-ACE2 cells (Expi293F with stable expression of human ACE2) in 2 uL/well media (DMEM, 10% FBS, 1x L-glutamine, 1x Pen/Strep, 1 ug/ml puromycin) in white 1536-well assay plates (Greiner #782073).
2. Incubation. Incubate at 37C with 5% CO2 overnight (~16 h).
3. Compounds. Dispense 23 nL/well compounds in DMSO via pin transfer.
4. Incubation. Incubate for 1 hr at 37C 5% CO2.
5. Reagent. Dispense 2 uL/well of SARS-CoV-2-S pseudotyped particles (PP). [a] PPs are produced with murine leukemia virus pseudotyping). [b] SARS-CoV-2-S is Wuhan-Hu-1 sequence (BEI #NR-52420) with C-terminal 19 amino acid truncation.
6. Centrifugation. […]
7. Incubation. Incubate at for 48 hr at 37C 5% CO2
8. Centrifugation. Remove supernatant with gentle centrifugation using a Blue Washer (BlueCat Bio).
9. Reagent. Dispense 4 uL/well of Bright-Glo Luciferase detection reagent (Promega #E2620).
10. Incubation. Incubate for 5 min at room temperature.
11. Detection. Read luminescence signal (Viewlux plate reader, PerkinElmer). Data was normalized with wells containing SARS-CoV-2-S PP as 100%, and wells containing bald PP (no fusion protein) as 0%.
% is set by controls: 0 for no effect and ±100 for the full control effect; potency is the fitted concentration of half-maximal effect.

Row | SMILES | Potency | activity, negative = inhibition [%]
1 | Cc1cc(Nc2nc(N[C@@H](C)c3ncc(F)cn3)ncc2Cl)n[nH]1 | 2710 nM (active) | –
2 | Cc1n[nH]c(C)c1Cc1sc2c(c1C(=O)N1C[C@H](O)CO1)c(=O)n(C)c(=O)n2CC(C)C | 393 nM (active) | –
3 | CC(=O)Nc1ccc([C@H](C)C(=O)Nc2ncc(C(C)C)s2)cc1 | 4820 nM (active) | –
4 | O=c1[nH]c(-c2ccc(C(F)(F)F)cc2)nc2c1CSCC2 | 9610 nM (active) | –
5 | N#CCNC(=O)c1ccc(-c2ccnc(Nc3ccc(N4CCOCC4)cc3)n2)cc1 | 9610 nM (active) | –
6 | CC(C)(C)c1cnc(CSc2cnc(NC(=O)C3CCNCC3)s2)o1 | 4290 nM (active) | –
7 | CCCS(=O)(=O)Nc1ccc(F)c(C(=O)c2c[nH]c3ncc(-c4ccc(Cl)cc4)cc23)c1F | 68.1 nM (active) | –
8 | Cc1ccccc1-n1c(Cn2ncc3c(N)ncnc32)nc2cccc(C)c2c1=O | 7640 nM (active) | –
9 | CN1CC[C@@H](c2c(O)cc(O)c3c(=O)cc(-c4ccccc4Cl)oc23)[C@@H](O)C1 | 1210 nM (active) | –
10 | COc1cc2nccc(Oc3ccc(NC(=O)C4(C(=O)Nc5ccc(F)cc5)CC4)cc3)c2cc1OC | 2150 nM (active) | –
11 | O=C(c1cc(Cc2n[nH]c(=O)c3ccccc23)ccc1F)N1CCN(C(=O)C2CC2)CC1 | 27100 nM (active) | –
12 | COc1cc([C@@H]2c3cc4c(cc3[C@@H](O)C3COC(=O)C32)OCO4)cc(OC)c1O (stereo partly drawn) | 1710 nM (active) | –
13 | CC(=O)c1c(C)c2cnc(Nc3ccc(N4CCNCC4)cn3)nc2n(C2CCCC2)c1=O | 17100 nM (active) | –
14 | O=C(Nc1ccncc1)C(=O)c1cn(Cc2ccc(Cl)cc2)c2ccccc12 | 961 nM (active) | –
15 | CC(C)[C@H](C(=O)Nc1ccc(C(=O)NO)cc1)c1ccccc1 | – | -88.8
16 | O=C(O)c1ccc2c(c1)nc(Nc1cccc(Cl)c1)c1ccncc12 | 2150 nM (active) | –
17 | COc1cc(Nc2ncc3c(n2)-c2ccc(Cl)cc2C(c2c(F)cccc2OC)=NC3)ccc1C(=O)O | 10.8 nM (active) | –
18 | CN(c1ncccc1CNc1nc(Nc2ccc3c(c2)CC(=O)N3)ncc1C(F)(F)F)S(C)(=O)=O | 857 nM (active) | –
19 | Cc1ccc(C(N)=O)cc1Nc1nccc(-c2cn(C(C)C)c3cnccc23)n1 | 1710 nM (active) | –
20 | CNC(=O)c1cc(Oc2ccc(NC(=O)Nc3ccc(Cl)c(C(F)(F)F)c3)c(F)c2)ccn1 | 8570 nM (active) | –
21 | Cc1cc(Nc2cc(N3CCN(C)CC3)nc(Sc3ccc(NC(=O)C4CC4)cc3)n2)n[nH]1 | 121 nM (active) | –
22 | CS(=O)(=O)c1cccc(CNc2nc(Nc3ccc4c(c3)CCC(=O)N4)ncc2C(F)(F)F)c1 | 192 nM (active) | –
23 | CCc1c(C(=O)C(N)=O)c2c(OCC(=O)O)cccc2n1Cc1ccccc1 | – | -22.4
